The term inhibition denotes the change of the read-out against control, counted positive when it falls.

Structures are written as SMILES. In all, about 370,000 compounds went through this assay and about 2,600 (0.7%) were called active. The sample as a whole holds a higher share of actives than the screen did. Unmarked numbers belong to inactive results.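 Rule for the calls: active = inhibition above a cutoff: mean of compounds within the control limits plus 3 SD of those (cut at about 17% in these data); inactive = the rest.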

For this assay, the target named is Sialate O-acetylesterase (Homo sapiens) (UniProt Q9HAT2). As to the kind of experiment: human SIAE inhibitors, primary screen, biochemical, fluorescence polarization, FP-Rh probe, 1536-well HTS (AID 1053197).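 Note: 0% = plate median of compound wells and 100% = probe without SIAE protein.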 The note with it: SIAE FP-Rh probe binding, at 9.66 µM, active compounds read high.
Sequence of Sialate O-acetylesterase (Homo sapiens) (Q9HAT2 whole entry, looked up): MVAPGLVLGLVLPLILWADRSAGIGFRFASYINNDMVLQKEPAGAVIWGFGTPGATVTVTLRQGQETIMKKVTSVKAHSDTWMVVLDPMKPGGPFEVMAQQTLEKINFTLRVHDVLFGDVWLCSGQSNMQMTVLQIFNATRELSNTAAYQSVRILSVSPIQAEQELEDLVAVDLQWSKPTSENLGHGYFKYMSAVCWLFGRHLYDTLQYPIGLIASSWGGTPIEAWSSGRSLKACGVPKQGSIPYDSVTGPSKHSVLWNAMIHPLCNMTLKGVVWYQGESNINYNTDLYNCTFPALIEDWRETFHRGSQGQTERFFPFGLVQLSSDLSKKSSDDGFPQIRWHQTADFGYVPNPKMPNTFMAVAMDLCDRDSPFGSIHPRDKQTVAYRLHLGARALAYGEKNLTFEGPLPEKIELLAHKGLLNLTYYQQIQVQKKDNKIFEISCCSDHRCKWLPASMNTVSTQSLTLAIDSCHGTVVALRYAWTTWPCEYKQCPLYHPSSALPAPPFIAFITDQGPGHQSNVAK
Take `CCC(=O)OCCCN1C(=O)CCC12CCC(c1ccccc1)CC2` (configuration not stated): the inhibition is 10.2%. The value for `CCOC(=O)[C@@]12CN(C(=O)OC(C)(C)C)CC=C1N(Cc1ccc(OC)cc1)C(=O)[C@H]2CC(=O)NCc1ccc(OC)c(OC)c1` was 4.2%.

Regarding `CCCNC(=O)Nc1ccc2c(c1)C(=O)N(C)[C@H]1CC[C@H](CC(=O)NCC3CCCCC3)O[C@@H]1CO2`, the inhibition was -0.34%. On to `CN(C)[C@H]1CCN(c2cccc3c2S(=O)(=O)N2CC[C@H](C2)O3)C1`, for which the inhibition was -4.89%. Next, `Cc1nc2cc(NCc3cccs3)ccc2n1C`: 82.8% (active). The value for `COc1ccccc1C(=O)NC1CCCCN(C(C)C)C1=O` (configuration not stated) was 0.76%; that for `Cc1ccc(CN2CCCCC(NC(=O)C3CCCCC3)C2=O)cc1` (configuration not stated) was -2.58%. Next, `CCOC(=O)c1c(C)nn(-c2ncccc2NC(=O)CCC(=O)O)c1C`: 19.8% (active). As to `Cc1ccc(C(=O)N(Cc2ccccn2)CC2CCCO2)cc1` (configuration not stated), the inhibition was -2.59%.

As to `C=CCN1C(=O)[C@@H](CC(=O)NCC2CCCCC2)[C@]2(C(=O)OC)CCCCC=C12`, the inhibition is 20.8% (active). Next, `CCOC(=O)[C@]12CCCC3=C1N(CCC3)C(=O)[C@@H](CC(=O)N1CCSCC1)C2`: -3.23%; `CCOC(=O)[C@]12CCCCC/C=C\1N(Cc1ccc(OC)cc1)C(=O)[C@H]2CC(=O)NCc1ccc(C)o1`: 4.67%. The value for `C=CCOC/C=C/C#CCN(CC=C)Cc1ccc(OC)cc1OC` was -0.76%; that for `CCOc1ccccc1Nc1ccc(C(=O)O)cc1[N+](=O)[O-]` was 17.1% (active); that for `Cc1[nH]c2ccccc2c1C(=O)CN1CCCC(C)C1` (configuration not stated) was -6.16%. The value for `Cc1cccc(N2C(=O)SC(N(CC(=O)O)c3cccc(C)c3)C2=O)c1` (configuration not stated) was 1.65%.

With `CCOC(=O)C1=C(c2ccccc2)O/C(=C(/C(=O)OC)C(F)(F)F)S1`, the inhibition was 36% (active). Next, `COC(=O)C12C=C3CC(c4ccccc4)=C3C(=O)N1Cc1[nH]c3ccccc3c1C2` (configuration not stated): 5.02%; `Cc1ccc(O)c(NC(=O)c2cc(-c3ccco3)on2)c1`: 3.18%; `COc1ccc(CCNc2nc3ccc(C)cc3n3cnnc23)cc1OC`: -5.53%. Take `CCOC(=O)c1cccc(NC(=O)CN(C)S(=O)(=O)c2ccc(-c3cocn3)s2)c1`: the inhibition was 2.17%. Turning to `O=C(CSc1nnc(-c2ccccc2)n1Cc1ccco1)Nc1ccccc1-c1ccccc1`, the inhibition is -6.96%. Next, `Cc1ccccc1NC(=O)Cn1nnc(-c2ccccc2F)n1`: -1.96%; `CC1(C)CC(=O)C(N=Nc2ccc(S(=O)(=O)N3CCCCCC3)cc2)=C(O)C1`: -6.58%; `CCOc1ccc(NC(=O)C/C(C)=N/NC(=O)Cc2cccs2)cc1`: 21.6% (active).

For `CC(C)CNC(=O)OCc1cn(Cc2ccc(F)cc2)nn1`, the inhibition is -8.33%. Next, `CN(Cc1ccc(C(F)(F)F)cc1)C(=O)[C@H]1O[C@@H](n2cnc3c(N)ncnc32)[C@H](O)[C@@H]1O`: 81.3% (active); `COCC(=O)N[C@@H]1C[C@@H]2O[C@@H](CO)CC[C@@H]2O[C@@H]1CCc1ccc(-c2ccccc2)cc1`: 2.31%; `CCCCn1c(N)c(N(CC(C)C)C(=O)CSc2ccc([N+](=O)[O-])cc2)c(=O)[nH]c1=O`: 17.8% (active). The value for `CNC(=S)N/N=C/c1ccc(OCc2ccccc2)c(Br)c1` was -1.33%. Next, `COc1ccc(S[C@]2(C(=O)N(C)C)CC(=O)N(c3ccc(OC)cc3)[C@@H]2c2ccc(OC)cc2)cc1`: -0.86%; `CCOC(=O)CNC(=O)CSc1ccc2nnc(-c3cccnc3)n2n1`: 0.77%. With `CC(=O)N1CCc2cc(S(=O)(=O)NCCC(=O)N3CCCC3)ccc21`, the inhibition is -1.37%.

As for `O=C(Nc1cc(F)cc(F)c1)OC1CCC12CCC(c1ccccc1)CC2` (configuration not stated), the inhibition was -17%.

Take `C=CCN(C(=O)[C@@H](CCCC)[C@@H](O)c1ccc(Cl)cc1)c1ccccc1`: the inhibition is -2.75%.

Regarding `COC(=O)C1CN(CC(C)C)CCS(=O)(=O)N1Cc1ccc(C)cc1` (configuration not stated), the inhibition is 5.08%. Turning to `CC(CCN1CCC(C(O)(c2ccccc2)c2ccccc2)CC1)Oc1ccc(C(F)(F)F)cc1` (configuration not stated), the inhibition is 8.83%. With `Cc1ccc2c(c1)C1CN(C)CCC1N2C(=S)Nc1ccc(OC(F)F)cc1` (configuration not stated), the inhibition was 19% (active). The value for `c1csc(-c2nnc(SCc3nc4ccccc4[nH]3)o2)c1` was -0.76%; that for `CC(C)CNc1cccc2c1S(=O)(=O)N(Cc1cn(Cc3ccc(Cl)cc3)nn1)Cc1ccccc1O2` was 3.21%. Consider `O=C(NCCC1=CCCCC1)C1CCN(S(=O)(=O)c2ccc(Cl)s2)CC1`, for which the inhibition is -2.35%. Next, `CC(C)(C)c1cnnn1-c1ccc([N+](=O)[O-])cc1`: -4.05%; `Oc1ccc(CNc2ccccc2O)cc1`: 21.1% (active); `Cc1ccc(N2C(=O)C3N=NN(CC(=O)N4N=C(c5cccc6ccccc56)CC4c4ccccc4)C3C2=O)cc1` (configuration not stated): -11.7%. With `CCC(C)c1ccc(O)c(/C=N/O)c1` (configuration not stated), the inhibition was 23.1% (active). For the compound `C=CCN1C(=O)[C@H](CC(=O)NCCCN2CCCC2=O)[C@@]2(C(=O)OCC)CCCC=C12`, the inhibition is 4.17%. In the case of `CCOc1ccc(Cn2c(SCCCCC#N)nc3c2c(=O)n(C)c(=O)n3C)cc1OCC`, the inhibition is 25.8% (active). Next, `Cc1ccc(Cn2cc(CN3[C@@H](C)COc4cc(Br)ccc4S3(=O)=O)nn2)cc1`: -0.41%. `COC(=O)[C@]12C[C@H](CC(=O)NCCc3ccccc3OC)C(=O)N(Cc3ccco3)C1=C[C@H](C(C)C)O[C@@H]2C1CC1`: the inhibition is 0.34%. `Cc1ccccc1CS(=O)(=O)Cc1ccc(C(=O)Nc2ccc(Cl)cc2)o1`: the inhibition is -4.56%. For `COC(=O)[C@]12C[C@H](CC(=O)NCc3cccc4ccccc34)C(=O)N(CCc3ccc(OC)c(OC)c3)C1=C[C@H](C1CCCC1)O[C@@H]2C`, the inhibition is -2.97%.

Turning to `CC[C@@H](CCC(=O)N(c1ccccc1)c1ccccc1)C1CC1`, the inhibition was -1.88%. Next, `CCCCC(=O)N[C@@H]1CC[C@@]23CCCN2C(=O)CCC[C@H]3[C@H]1C`: -5.34%; `COc1ccc(NS(=O)(=O)c2ccc(N3CCOCC3)c(NC(=O)c3ccccc3Br)c2)cc1`: -4.27%; `CCSc1nc(O)c(C(c2cccc(OC)c2)c2c(O)nc(SCC)[nH]c2=O)c(=O)[nH]1`: -2.73%. Turning to `O=C(Nc1cccc(Cl)c1N1CCOCC1)c1cccnc1`, the inhibition is -7.61%.

As for `c1coc(CCNc2ncnc3ccc(-c4ccc5c(c4)OCO5)cc23)c1`, the inhibition was -15.4%. The value for `CC(=O)Nc1ccc(/C=N/Nc2ccc(C(=O)c3c(C)cc4ccccn34)cc2[N+](=O)[O-])cc1` was 9.63%; that for `CC(=O)Nc1cccc([N+](=O)[O-])c1` was 19.3% (active); that for `COc1ccc(Cn2ccc3ccc(-c4ccc5ccn(Cc6ccccc6C)c5c4)cc32)cc1` was 1.75%. The value for `CCC(c1ccc(NC(=O)OC(C)(C)C)cc1)c1cc(OC)cc(OC)c1` (configuration not stated) was -2.44%. The value for `NCCCNC(=S)NCCCN(Cc1ccc(Cl)cc1)c1ccc(Br)cn1` was -4.09%.

`O=[N+]([O-])c1ccc(N2CCN(c3ccc(F)cc3)CC2)cn1`: the inhibition is 1.56%. `COc1cc(/C=C/C(=O)OCC(=O)NCCCc2ccccc2)ccc1O`: the inhibition was 9.1%.

As for `CC(NCc1cccs1)C(=O)Nc1cc(Cl)cc(Cl)c1` (configuration not stated), the inhibition is 8.74%. Regarding `CC(NCc1ccco1)C(=O)N1CCCCC1` (configuration not stated), the inhibition was 5.06%. The value for `COc1ccc(C(=O)OCCN2CCN(C3CN(Cc4cn(Cc5ccccc5F)nn4)S(=O)(=O)C3)CC2)cc1OC` (configuration not stated) was 3.42%. The value for `Oc1ccccc1C1=NN(c2ccccc2)C(c2ccccc2)C1` (configuration not stated) was 20.5% (active). The value for `CCCCn1c(N)c(N(CCC(C)C)C(=O)c2ccc([N+](=O)[O-])o2)c(=O)[nH]c1=O` was 1.61%; that for `O=C(Nc1cc(Cl)cc(Cl)c1)OCCN1CCCC12CCC(c1ccccc1)CC2` (configuration not stated) was -10.1%; that for `O=C(Nc1cccc(Cl)c1)OC1CC2CC1[C@H]1CCCCN1[C@H]2Cc1ccccc1` (some centres not stated) was -4.13%.

As to `O=C(OCc1nc2ccccc2[nH]1)C1CCCCC1`, the inhibition was 0.98%.

Regarding `O=C(N/N=C/c1sc(N2CCCCC2)nc1-c1cccs1)c1cccnc1`, the inhibition is 19.6% (active). Consider `CCc1ccc(NC(=O)C(C)OC(=O)/C=C/c2cccc([N+](=O)[O-])c2)cc1` (configuration not stated), for which the inhibition is -4.1%. For the compound `Cc1[nH]c2ccccc2c1C(=O)CSCC(=O)O`, the inhibition is 30.1% (active). With `CCC(C)[C@@H](C(=O)OC)N(CCc1cn(Cc2ccccc2)nn1)S(=O)(=O)c1ccccc1Br` (some centres not stated), the inhibition was -2.68%. As for `COC(=O)C1=C(NC(=O)C(C)(C)C)CCS1`, the inhibition is 17.4% (active). Regarding `CCOC(=O)[C@]12CCCCC/C=C\1N(Cc1ccc(OC)cc1)C(=O)[C@H]2CC(=O)N1CCOCC1`, the inhibition was -1.12%. In the case of `CCOC(=O)C1=C(C)N=C2c3ccccc3C(=O)C2C1c1ccc(Br)cc1` (configuration not stated), the inhibition is 18% (active). The value for `N#Cc1ccccc1OC[C@@H](O)CN1CCC(C(O)(c2ccccc2)c2ccccc2)CC1` was 3.53%; that for `CCOc1ccc(Nc2nc(Cc3nnc(SCC(=O)NC4CCCC4)n3C)cs2)cc1` was 19.1% (active). As for `COc1ccc(C2CC(c3cccc(OC)c3)=NN2c2ccc(S(N)(=O)=O)cc2)cc1` (configuration not stated), the inhibition was 6.8%. Next, `O=[N+]([O-])c1cc([N+](=O)[O-])c2cccnc2c1O`: 0.23%; `COC[C@@H]1CCCN1c1ccc2c(c1)O[C@H](C)CCN(C1CC1)S2(=O)=O`: -0.33%. On to `O=C(NC(=S)Nc1ccc(NC(=O)c2cccs2)cc1)c1ccc([N+](=O)[O-])cc1`, for which the inhibition was 26.9% (active). The value for `COc1ccc(-n2c(SCC(=O)Nc3ccc4c(c3)OCCO4)nnc2-c2ccc(Cl)cc2)cc1` was 2.64%.

For the compound `O=C(c1cccc(C(F)(F)F)c1)N1CC[C@H]2[C@H](CCCN2Cc2cc(F)cc(F)c2)C1`, the inhibition was 1.24%.

Source of the values: PubChem BioAssay AID1053197 (The Scripps Research Institute Molecular Screening Center, 2014).
